BAZ2B inh = BAZ2B (human) inhibition; Potency, µM (series often up to 114 µM), actives largely listed as inhibitors; AlphaScreen BAZ2B-H3K14Ac peptide displacement; Q9UIF8; 360,000 tested, 4.4% active; also: nearly all actives have a fitted effect of over 60% in size
Target sequence (Q9UIF8 whole entry, looked up): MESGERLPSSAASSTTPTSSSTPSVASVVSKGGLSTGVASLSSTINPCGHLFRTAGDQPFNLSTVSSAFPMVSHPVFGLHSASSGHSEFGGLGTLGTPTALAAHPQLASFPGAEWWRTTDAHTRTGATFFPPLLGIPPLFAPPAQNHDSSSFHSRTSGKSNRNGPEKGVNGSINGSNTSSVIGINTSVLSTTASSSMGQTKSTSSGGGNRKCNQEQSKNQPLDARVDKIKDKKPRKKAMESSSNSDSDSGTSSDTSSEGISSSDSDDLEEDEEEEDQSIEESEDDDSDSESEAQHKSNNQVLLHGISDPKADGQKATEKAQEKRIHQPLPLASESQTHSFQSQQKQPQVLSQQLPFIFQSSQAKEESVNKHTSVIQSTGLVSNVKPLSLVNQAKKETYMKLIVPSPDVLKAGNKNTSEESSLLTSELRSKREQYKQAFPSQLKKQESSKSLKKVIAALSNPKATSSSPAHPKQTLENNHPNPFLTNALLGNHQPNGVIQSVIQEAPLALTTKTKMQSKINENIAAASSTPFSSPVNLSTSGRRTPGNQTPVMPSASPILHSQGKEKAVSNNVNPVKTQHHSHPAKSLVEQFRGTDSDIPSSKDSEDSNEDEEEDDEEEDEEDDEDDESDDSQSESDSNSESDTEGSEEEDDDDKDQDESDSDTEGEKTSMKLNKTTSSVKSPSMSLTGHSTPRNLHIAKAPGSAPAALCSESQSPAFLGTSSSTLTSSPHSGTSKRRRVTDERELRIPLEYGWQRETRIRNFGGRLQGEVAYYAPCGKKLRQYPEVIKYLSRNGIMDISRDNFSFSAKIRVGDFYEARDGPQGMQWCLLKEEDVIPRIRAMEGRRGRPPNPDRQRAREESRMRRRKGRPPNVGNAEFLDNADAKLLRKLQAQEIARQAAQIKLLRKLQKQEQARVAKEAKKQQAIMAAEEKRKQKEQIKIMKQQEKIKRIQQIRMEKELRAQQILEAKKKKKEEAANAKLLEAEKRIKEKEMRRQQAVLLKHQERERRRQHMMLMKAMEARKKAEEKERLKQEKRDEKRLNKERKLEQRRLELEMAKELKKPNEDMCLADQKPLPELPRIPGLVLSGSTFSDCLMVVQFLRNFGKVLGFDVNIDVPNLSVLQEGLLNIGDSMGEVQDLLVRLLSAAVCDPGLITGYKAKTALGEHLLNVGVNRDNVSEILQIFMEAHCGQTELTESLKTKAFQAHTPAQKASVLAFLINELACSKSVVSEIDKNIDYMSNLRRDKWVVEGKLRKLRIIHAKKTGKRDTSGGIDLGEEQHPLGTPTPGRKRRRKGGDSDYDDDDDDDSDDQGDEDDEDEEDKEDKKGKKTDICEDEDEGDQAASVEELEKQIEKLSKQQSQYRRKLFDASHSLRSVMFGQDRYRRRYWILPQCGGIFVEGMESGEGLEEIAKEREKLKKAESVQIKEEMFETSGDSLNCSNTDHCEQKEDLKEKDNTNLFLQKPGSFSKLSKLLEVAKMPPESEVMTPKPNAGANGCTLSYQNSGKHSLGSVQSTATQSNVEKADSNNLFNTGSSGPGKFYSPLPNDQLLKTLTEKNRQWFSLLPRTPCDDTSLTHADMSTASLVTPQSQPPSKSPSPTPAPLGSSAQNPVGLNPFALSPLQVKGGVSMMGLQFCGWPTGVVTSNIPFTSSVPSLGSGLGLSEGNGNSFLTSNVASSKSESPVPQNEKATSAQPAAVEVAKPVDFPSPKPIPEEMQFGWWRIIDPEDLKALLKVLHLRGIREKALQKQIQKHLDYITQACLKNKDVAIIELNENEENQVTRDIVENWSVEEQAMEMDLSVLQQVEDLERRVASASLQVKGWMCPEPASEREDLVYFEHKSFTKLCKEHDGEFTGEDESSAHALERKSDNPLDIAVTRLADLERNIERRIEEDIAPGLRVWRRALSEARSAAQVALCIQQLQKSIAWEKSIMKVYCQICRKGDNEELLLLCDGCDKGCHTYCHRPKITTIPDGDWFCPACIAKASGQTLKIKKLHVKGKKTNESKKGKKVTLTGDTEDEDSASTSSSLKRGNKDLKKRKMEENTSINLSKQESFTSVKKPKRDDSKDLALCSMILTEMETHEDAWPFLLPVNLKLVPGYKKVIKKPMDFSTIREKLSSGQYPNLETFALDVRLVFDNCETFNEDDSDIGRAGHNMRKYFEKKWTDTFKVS
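Compounds, titrated to a top concentration of 110 uM, were incubated 30 min at room temperature with preformed BAZ2B/acetyl-K14 H3 peptide complex (50 nM each). Proximity signal was measured by AlphaScreen after 20 min with beads.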
L3MBTL1 block = blocks human L3MBTL1. Q9Y468. AlphaScreen L3MBTL1–H3K9me1 peptide binding. Potency, µM (doses to about 57.1 µM), hits mostly inhibitors. 230,000 tested, 0.66% active; also: nearly all actives have a fitted effect of over 60% in size
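AlphaScreen proximity signal between nickel-chelate acceptor and streptavidin donor beads (final 10 ug/mL) reports binding of 50 nM L3MBTL1 to 75 nM biotin-H3 K9me1 peptide; complex incubated with compounds 30 min at room temperature; cefsulodin titration as control.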
G9a inh = G9a (human) methyltransferase inhibition. Q96KQ7. G9a H3K9 monomethylation, AlphaScreen, 2 h. Potency, µM (top dose mostly 102 µM), actives largely listed as inhibitors. 350,000 tested, 8.8% active. AID 504332; also: nearly all actives have a fitted effect of over 75% in size
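G9a (20 nM) preincubated 15 min RT with compounds, then 500 nM biotinylated H3K9 peptide and 20 uM SAM added; 2 h RT reaction. Monomethyl-H3K9 product detected by AlphaScreen with anti-H3K9me1 antibody, streptavidin donor and anti-rabbit IgG acceptor beads.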
JMJD2A Tudor inh = blocks the human JMJD2A Tudor domain. O75164. AlphaScreen JMJD2A-Tudor / H3K4me3 peptide binding. Potency, µM (titrated, usually from 114 µM), most hits filed as inhibitors. 390,000 tested, 4.4% active; also: nearly all actives have a fitted effect of over 50% in size
HP1b binding inh = blocks HP1-beta chromodomain binding to methylated histone tails; 390,000 tested, 0.56% active; AlphaScreen HP1-beta / biotin-H3K9me3 peptide binding; P83916; Potency, µM (doses to about 114 µM), most hits filed as inhibitors; also: nearly all actives have a fitted effect of over 70% in size
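Compound inhibition of the preformed complex between 50 nM HP1-beta and 50 nM biotinylated H3K9me3 peptide was read by AlphaScreen. Buffer was PBS pH 7.4 with 0.01% Tween-20. Incubations ran 30 min at room temperature, with 10 ug/mL donor/acceptor beads.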
Of the large screens only hits and unclear results are named; the others gave an inactive call. This is a sample that favours compounds with a hit; in the whole collection about 11% have one here. Calls follow the shape of the dose curve; as a rule, active = well fitted inhibition curve with a large enough effect; inconclusive = small, poorly fitted or top-dose-only effect; inactive = no such curve, though single readings can be large or run the other way.

COc1ccc(/C=C/c2ccc3ccccc3[n+]2C)cc1OC	G9a inh 35µM, JMJD2A Tudor inh inconclusive (no result: L3MBTL1 block)
COc1ccc(F)cc1S(=O)(=O)Nc1cc2c3c(c1)CCN3C(=O)CC2	G9a inh 45µM
O=C(NNc1ccc(Cl)cc1)C1CCC1	G9a inh 18µM
CCS(=O)(=O)Nc1cccc(-c2nc3cccnc3s2)c1	none (no result: L3MBTL1 block, G9a inh)
COc1ccc(C(=O)NCCc2ccc(Cl)cc2)cc1S(=O)(=O)N1CCCCC1C (stereo unspecified)	none
Cc1ccc(C(C)(C)NC(=O)C2CCC(=O)N(CC3CCCCC3)C2)cc1 (stereo unspecified)	none (no result: L3MBTL1 block)
CC1CCCCC1NC(=O)COC(=O)c1ccc2c(c1)NC(=O)CS2 (stereo unspecified)	none (no result: BAZ2B inh, G9a inh)
CCCCn1c(N)c(N(CC(C)C)C(=O)COC(=O)C2(c3ccccc3)CC2)c(=O)[nH]c1=O	none
O=C(CSc1n[nH]c(=O)n1Cc1ccccc1)Nc1ccc(F)c(F)c1F	BAZ2B inh inconclusive, G9a inh 40µM (no result: L3MBTL1 block)
C=C1CCC[C@]2(C)C[C@H]3OC(=O)C(CNCCN(CC)CC)[C@H]3CC12 (stereo partly specified)	BAZ2B inh 25.1µM, JMJD2A Tudor inh 1.78µM, HP1b binding inh inconclusive (no result: L3MBTL1 block)
O=C(Nc1ccc(-c2nc3cc(Cl)ccc3o2)cc1)c1cc2ccccc2o1	none (no result: L3MBTL1 block)
CCOc1ccc(OCC)c(C2C(C#N)=C(N)N(c3cccnc3)C3=C2C(=O)CC(C)(C)C3)c1 (stereo unspecified)	BAZ2B inh inconclusive, G9a inh 50µM
O=c1c(/C=N/N2CCOCC2)c(C(F)(F)F)[nH]n1-c1ccccc1	G9a inh 40µM
COc1ccc(N2CCN(C(=O)c3cn(CC(C)C)c(=O)c4c3c3ccccc3n4C)CC2)cc1	BAZ2B inh 25µM, G9a inh inconclusive, JMJD2A Tudor inh 35µM, HP1b binding inh inconclusive (no result: L3MBTL1 block)
c1ccc(CSc2ccc(-c3ccccn3)nn2)cc1	BAZ2B inh 6.31µM, JMJD2A Tudor inh 7.94µM (no result: L3MBTL1 block)
CCOC(=O)c1cc(-c2ccc(C)o2)nn1CCC#N	G9a inh 13µM
O=C1CSC(=Nc2cccc(Cl)c2Cl)N1	none (no result: G9a inh)
COc1ccc(S(=O)(=O)n2c([N+](=O)[O-])cnc2C)cc1OC	BAZ2B inh 79µM, G9a inh 56µM, JMJD2A Tudor inh inconclusive
O=c1cnc2cnc(N3CCNCC3)nc2n1C1CC1	none (no result: BAZ2B inh, L3MBTL1 block, JMJD2A Tudor inh, HP1b binding inh)
CCN(CC)CCN1C(=O)C(=O)/C(=C(/O)c2ccncc2)C1c1ccccc1 (stereo unspecified)	G9a inh 50µM
Oc1oc(-c2ccccc2)nc1C=Nc1ccccc1	G9a inh inconclusive, JMJD2A Tudor inh 89.1µM
CCCOc1ccc(/C=C/C(=O)Nc2sc(C)c(C)c2C(=O)OCC)cc1OC	G9a inh 3.2µM, JMJD2A Tudor inh 79µM, HP1b binding inh inconclusive (no result: L3MBTL1 block)
CCOC(=O)c1cnn(-c2ccc(F)cc2)c1N	none
CCOC(=O)NC(=O)c1cn(Nc2ccccc2)c(=O)[nH]c1=O	none (no result: G9a inh)
Cc1ccc(CNC(=O)c2cc3ccccc3oc2=O)cc1	none (no result: BAZ2B inh, L3MBTL1 block, G9a inh)
COc1ccccc1N1CCN(CCOc2c(OC)cccc2OC)CC1	G9a inh 40µM (no result: L3MBTL1 block)
Cc1ccc(S(=O)(=O)CCC(=O)OC(C)C(=O)Nc2ccc(N3CCOCC3)cc2)cc1 (stereo unspecified)	none
O=C(CCCN1C(=O)/C(=C\c2cccs2)SC1=S)Nc1cc([N+](=O)[O-])ccc1O	BAZ2B inh inconclusive (no result: L3MBTL1 block)
CCN(CC)CCN(C)C1CCC(c2ccccc2)CC1 (stereo unspecified)	BAZ2B inh 56µM, G9a inh 8.9µM, JMJD2A Tudor inh 6.3µM, HP1b binding inh inconclusive
CCCc1cc(=O)[nH]c(Nc2cc(Cl)cc(Cl)c2)n1	none (no result: L3MBTL1 block)
C[C@@H]1O[C@H](O[C@@H]2[C@H](C)O[C@H](O[C@@H]3[C@H](C)O[C@H](O[C@H]4CC[C@]5(C)[C@@H](CC[C@@H]6[C@H]5C[C@@H](O)[C@]5(C)[C@@H](C7=CC(=O)OC7)CC[C@]65O)C4)C[C@@H]3O)C[C@@H]2O)C[C@H](O)[C@@H]1O	none (no result: BAZ2B inh, L3MBTL1 block, JMJD2A Tudor inh, HP1b binding inh)
COc1ccc(C(CNC(=O)C(=O)Nc2ccc3c(c2)OCCO3)N2CCN(C)CC2)cc1 (stereo unspecified)	none
CCOc1ccc(NC(c2ccccn2)c2oc(CO)cc(=O)c2O)cc1 (stereo unspecified)	BAZ2B inh 20µM, G9a inh 1.41µM, JMJD2A Tudor inh 22.4µM, HP1b binding inh inconclusive (no result: L3MBTL1 block)
Cc1ccc(C(=O)OCC(=O)Nc2ncc(Cl)cc2Cl)cc1NC(=O)c1ccco1	G9a inh 45µM, JMJD2A Tudor inh inconclusive (no result: L3MBTL1 block)
CC12CC3(C)CC(C)(C1)CC(C(=O)Nc1nn[nH]n1)(C2)C3	BAZ2B inh inconclusive, G9a inh 35.5µM, JMJD2A Tudor inh 50.1µM (no result: L3MBTL1 block)
COc1ccc(CNC(=O)CN2C(=O)NC(Cc3ccccc3)(c3ccccc3)C2=O)cc1OC (stereo unspecified)	G9a inh 8.9µM
CC(C)n1nc(C(=O)NNC(=O)c2ccc(OC(F)F)cc2)c2ccccc2c1=O	G9a inh 3.2µM
CCOc1ccc(CCNC(=O)c2cc3sc(CC)cc3n2C)cc1OCC	JMJD2A Tudor inh inconclusive (no result: L3MBTL1 block)
CCOC(=O)c1c(C)n(C)c2cc([N+](=O)[O-])c(O)c([N+](=O)[O-])c12	BAZ2B inh inconclusive, JMJD2A Tudor inh inconclusive
Cc1nc2ccc(-c3nc4ccc(N)cc4[nH]3)cc2[nH]1	G9a inh inconclusive
CCOc1ccc(C(=O)Nc2ccccc2C(=O)OCc2cc(=O)n3nc(C4CC4)sc3n2)cc1	none (no result: L3MBTL1 block)
CC(C)(C)C1CCC(=NNC(=O)C(=O)NC2CCCCC2)CC1 (stereo unspecified)	G9a inh inconclusive, JMJD2A Tudor inh 79µM
COc1ccc(C)cc1NC(=O)C1C2C=CC(C2)C1C(=O)O (stereo unspecified)	none
O=C(NCc1ccco1)c1nc2nc(-c3cccs3)cc(C(F)(F)F)n2n1	BAZ2B inh inconclusive, L3MBTL1 block inconclusive, G9a inh 45µM
CC1=NN(c2ccccc2)C(=O)C1C(=O)c1ccc(Cl)cc1 (stereo unspecified)	G9a inh 39.8µM
Cc1ccc(C)c(/C(O)=C2\C(=O)C(=O)N(Cc3cccnc3)C2c2cccnc2)c1 (stereo unspecified)	BAZ2B inh 79µM, G9a inh inconclusive
O=C(Nc1ccc(Cl)cc1)Nc1ccccc1Sc1ncc([N+](=O)[O-])s1	BAZ2B inh 28µM, JMJD2A Tudor inh inconclusive (no result: L3MBTL1 block, G9a inh)
N#CC1=C2SCN(Cc3ccco3)CN2C(=O)CC1c1ccc(Cl)cc1 (stereo unspecified)	G9a inh 1µM, JMJD2A Tudor inh inconclusive, HP1b binding inh inconclusive (no result: BAZ2B inh)
CC(C)=CCc1c(-c2ccc(O)cc2O)oc2c3c(cc(O)c2c1=O)OC(C)(C)C=C3	JMJD2A Tudor inh inconclusive (no result: BAZ2B inh, L3MBTL1 block, G9a inh)
CC(C)COc1cccc(C(=O)Nc2cc(S(=O)(=O)N3CCOCC3)ccc2N2CCCC2)c1	HP1b binding inh inconclusive (no result: BAZ2B inh, L3MBTL1 block, G9a inh)

Screening results (PubChem)
